# Calls of active or inactive are those of the source. Unless noted, no rule for the calls is given here.
# How the values were obtained:
# [1] = compounds binding Alexa647 anti-His antibody – biochemical, small-molecule microarray, 635 nm fluorescence, artefact control for SMM control protein annotation, primary screen (AID 1128); conditions: higher = more signal;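 also: score merges feature fluorescence with signal-to-noise for each printed compound spot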
# [2] = test system: Human papillomavirus type 1a E7 protein (residues 1-88); test: HPV1a E7 small-molecule binders, primary screen, biochemical, small-molecule microarray, residues 1-88, 635 nm (AID 1129); conditions: small-molecule microarray binding, fluorescence 635 nm; higher = more signal
# [3] = molecular target: Focal adhesion kinase 1 (Homo sapiens) (UniProt Q05397); test: PTK2 protein binding on printed compound slides – biochemical, small-molecule microarray, 635/667 nm fluorescence, BSA, DTT, primary screen (AID 1130); conditions: 635 nm fluorescence, higher = more signal;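 also: composite of spot emission at 667 nm and signal to noise over triplicate slides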
# [4] = test system: Fibrinogen (Alexa647-labelled); test: Alexa647-fibrinogen binding to printed small molecules – biochemical, small-molecule microarray, 635/667 nm fluorescence, artefact control for SMM control-protein annotation, profiling panel (AID 1131); conditions: fibrinogen-A647 binding fluorescence, higher = more signal;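 also: z-score merges 667 nm fluorescence with per-spot signal-to-noise over triplicate slides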
# [5] = molecular target: Follistatin (Homo sapiens) (UniProt P19883); test: FST protein binding to printed compounds – biochemical, small-molecule microarray, 635/667 nm fluorescence, primary screen (AID 1132); conditions: 635 nm fluorescence, higher = more signal
# [6] = molecular target: Fibroblast growth factor 2 (Homo sapiens) (UniProt P09038); test: basic fibroblast growth factor binding to printed compounds – biochemical, small-molecule microarray, 635/667 nm fluorescence, primary screen (AID 1133); conditions: FGF2, fluorescence 635/667, higher = more signal
# [7] = JC-1 mitochondrial potential readout, lung cancer cells – cell-based, A549, JC-1 fluorescence, basal, 24 h, 100 nL, profiling panel (AID 1138); conditions: higher = more signal;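 also: A549 lung adenocarcinoma cells under basal conditions with no added stimulus; test concentration not given here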
# [8] = test system: Lefty1; test: Lefty1 protein binding to printed compounds – biochemical, small-molecule microarray, 635/667 nm fluorescence, primary screen (AID 1139); conditions: fluorescence 635/667, higher = more signal
# [9] = test system: wheat germ agglutinin (Triticum aestivum), Alexa647-labelled; test: Alexa647-WGA lectin binding to printed small molecules – biochemical, small-molecule microarray, 635/667 nm fluorescence, artefact control for SMM control-protein annotation, profiling panel (AID 1140); conditions: WGA-A647 binding, 635 nm fluorescence, higher = more signal;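 also: score merges 667 nm feature emission with signal to noise over triplicate slides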
# [10] = molecular target: Luciferin 4-monooxygenase (Photinus pyralis) (UniProt P08659); test: inhibition of purified Photinus pyralis luciferase – biochemical, luminescence, purified enzyme, 2006 set, primary screen (AID 1141); conditions: purified firefly luciferase, SteadyGlo luminescence, 30 min; higher = more signal, called active from +8 up or from −8 down;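 also: cell-free assay with purified firefly luciferase at 100 ng per well in PBS; test concentration not given here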
# [11] = test system: Wnt5a (protein binding on small-molecule microarray); test: small molecules binding Wnt5a protein – biophysical, small-molecule microarray, 635/667 nm fluorescence, primary screen (AID 1142); conditions: 635 nm fluorescence, higher = more signal;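 also: fluorescence read at 667 nm with signal to noise per printed feature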
# [12] = ATP-based viability of Huh7 replicon cells – cell-based, CellTiter-Glo luminescence, basal, 48 h, cytotoxicity control for HCV replication inhibitor project, primary screen (AID 1143); conditions: higher = more signal, called active from +8 up or from −8 down;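 also: Huh7 hepatoma cells carrying a hepatitis C replication reporter with no stimulus; test concentration not given here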
# [13] = Pseudomonas biofilm growth suppression – PAO1 strain, BacTiter-Glo luminescence, LB-PBS, primary screen (AID 1144); conditions: P. aeruginosa PAO1 biofilm, 12 h, higher = more signal
# [14] = basal CRE-LacZ reporter activity in PC12 – cell-based, unstimulated, primary screen (AID 1145); conditions: no forskolin, luminescence, 4.5 h, higher = more signal, called active from +8 up or from −8 down
# [15] = forskolin-driven CRE-LacZ activity in PC12 – cell-based, CRE-LacZ reporter, forskolin-stimulated, primary screen (AID 1146); conditions: luminescence, 4.5 h, higher = more signal, called active from +8 up or from −8 down;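 also: PC12 cells with 6xCRE LacZ reporter stimulated by forskolin 10 µM; beta-galactosidase reporter signal reflecting CREB driven transcription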
# [16] = molecular target: Streptavidin (Streptomyces avidinii) (UniProt P22629); test: compounds binding control protein streptavidin – biophysical, small-molecule microarray, 635/667 nm fluorescence, artefact control for SMM compound annotation, primary screen (AID 1147); conditions: higher = more signal;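 also: signal reflects streptavidin binding to arrayed compounds as a control protein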
# [17] = probe aInhba binding on compound microarray – biochemical, small-molecule microarray, 635/667 nm fluorescence, primary screen (AID 1148); conditions: higher = more signal;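 also: score merges 667nm spot fluorescence with signal-to-noise for antibody binding to printed compounds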
# [18] = molecular target: Torsin-1A (Homo sapiens) (UniProt O14656); test: TOR1A wild-type binding on microarray – cell lysate, small-molecule microarray, lysate, 635/667 nm, primary screen (AID 1149); conditions: COS7 hTOR1A-WT lysate, 635 nm fluorescence, higher = more signal
# [19] = molecular target: Torsin-1A (Homo sapiens) (UniProt O14656); test: torsin A mutant lysate binding on microarrays – cell lysate, small-molecule microarray, COS7 lysate, 635/667 nm fluorescence, primary screen (AID 1150); conditions: COS7 hTOR1A mutant lysate, 635 nm fluorescence, higher = more signal;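 also: score pools 667 nm emission and signal to noise measuring lysate protein binding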
# [20] = test system: Sonic hedgehog protein (Shh); test: Sonic hedgehog microarray binding compounds – biochemical, small-molecule microarray, 635/667 nm fluorescence, primary screen (AID 1151); conditions: 635 nm fluorescence, higher = more signal;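 also: Shh protein binding to compounds spotted on small-molecule microarray slides; score combines spot fluorescence intensity with signal-to-noise across triplicate slides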
# Chain of Torsin-1A (Homo sapiens) (O14656 whole entry, looked up): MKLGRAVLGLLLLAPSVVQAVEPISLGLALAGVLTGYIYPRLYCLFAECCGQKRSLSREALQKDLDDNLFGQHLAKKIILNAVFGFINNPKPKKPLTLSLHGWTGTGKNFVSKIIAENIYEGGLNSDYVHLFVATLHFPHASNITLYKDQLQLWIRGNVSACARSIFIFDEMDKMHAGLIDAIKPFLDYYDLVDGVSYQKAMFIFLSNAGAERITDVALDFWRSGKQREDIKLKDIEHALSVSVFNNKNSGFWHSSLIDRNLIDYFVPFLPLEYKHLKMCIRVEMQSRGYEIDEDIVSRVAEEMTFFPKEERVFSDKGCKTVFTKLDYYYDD
# Chain of Follistatin (Homo sapiens) (P19883 whole entry, looked up): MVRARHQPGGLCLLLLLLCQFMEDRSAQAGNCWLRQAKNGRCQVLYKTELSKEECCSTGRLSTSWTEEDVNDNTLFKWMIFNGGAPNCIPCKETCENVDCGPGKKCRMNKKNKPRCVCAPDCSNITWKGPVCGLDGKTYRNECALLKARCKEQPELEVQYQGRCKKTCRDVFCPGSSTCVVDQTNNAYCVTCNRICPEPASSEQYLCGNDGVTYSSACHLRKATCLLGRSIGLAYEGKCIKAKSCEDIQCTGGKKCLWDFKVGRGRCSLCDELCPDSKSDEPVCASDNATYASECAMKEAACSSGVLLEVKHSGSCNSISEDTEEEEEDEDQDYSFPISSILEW
# Chain of Fibroblast growth factor 2 (Homo sapiens) (P09038 whole entry, looked up): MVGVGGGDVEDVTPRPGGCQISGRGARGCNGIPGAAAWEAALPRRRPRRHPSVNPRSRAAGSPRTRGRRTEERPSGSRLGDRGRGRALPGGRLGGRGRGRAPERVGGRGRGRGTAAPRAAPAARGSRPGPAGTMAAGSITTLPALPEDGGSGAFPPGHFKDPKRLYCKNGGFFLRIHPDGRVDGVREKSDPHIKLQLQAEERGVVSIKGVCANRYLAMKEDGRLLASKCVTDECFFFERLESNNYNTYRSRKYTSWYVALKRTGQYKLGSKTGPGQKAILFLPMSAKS
# Chain of Focal adhesion kinase 1 (Homo sapiens) (Q05397 whole entry, looked up): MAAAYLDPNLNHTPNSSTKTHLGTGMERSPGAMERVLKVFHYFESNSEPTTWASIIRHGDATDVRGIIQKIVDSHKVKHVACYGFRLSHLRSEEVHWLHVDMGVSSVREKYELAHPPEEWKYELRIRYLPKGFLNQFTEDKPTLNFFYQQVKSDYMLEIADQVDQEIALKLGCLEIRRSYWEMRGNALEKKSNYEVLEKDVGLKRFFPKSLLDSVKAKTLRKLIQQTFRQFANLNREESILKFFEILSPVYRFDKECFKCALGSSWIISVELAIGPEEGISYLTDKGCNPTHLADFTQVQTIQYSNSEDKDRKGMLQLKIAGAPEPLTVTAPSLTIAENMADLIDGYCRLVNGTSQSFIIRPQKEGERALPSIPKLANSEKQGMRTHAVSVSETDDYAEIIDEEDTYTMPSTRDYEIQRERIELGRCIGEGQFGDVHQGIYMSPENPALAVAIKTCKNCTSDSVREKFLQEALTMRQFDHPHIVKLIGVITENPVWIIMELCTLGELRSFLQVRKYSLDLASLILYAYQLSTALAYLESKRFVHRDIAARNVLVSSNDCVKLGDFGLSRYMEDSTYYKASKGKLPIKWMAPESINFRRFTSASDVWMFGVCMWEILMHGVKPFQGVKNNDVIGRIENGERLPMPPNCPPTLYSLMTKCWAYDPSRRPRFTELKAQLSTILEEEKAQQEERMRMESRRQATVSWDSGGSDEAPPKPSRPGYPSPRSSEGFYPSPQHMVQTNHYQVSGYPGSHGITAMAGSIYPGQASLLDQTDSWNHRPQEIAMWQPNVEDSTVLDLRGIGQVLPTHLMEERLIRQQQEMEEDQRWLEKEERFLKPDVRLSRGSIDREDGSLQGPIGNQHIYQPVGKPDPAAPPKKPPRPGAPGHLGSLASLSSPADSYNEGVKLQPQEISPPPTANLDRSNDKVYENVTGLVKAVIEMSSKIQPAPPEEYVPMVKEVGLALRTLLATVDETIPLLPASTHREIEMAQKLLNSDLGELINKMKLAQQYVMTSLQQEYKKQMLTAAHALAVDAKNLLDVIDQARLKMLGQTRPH
# Chain of Luciferin 4-monooxygenase (Photinus pyralis) (P08659 whole entry, looked up): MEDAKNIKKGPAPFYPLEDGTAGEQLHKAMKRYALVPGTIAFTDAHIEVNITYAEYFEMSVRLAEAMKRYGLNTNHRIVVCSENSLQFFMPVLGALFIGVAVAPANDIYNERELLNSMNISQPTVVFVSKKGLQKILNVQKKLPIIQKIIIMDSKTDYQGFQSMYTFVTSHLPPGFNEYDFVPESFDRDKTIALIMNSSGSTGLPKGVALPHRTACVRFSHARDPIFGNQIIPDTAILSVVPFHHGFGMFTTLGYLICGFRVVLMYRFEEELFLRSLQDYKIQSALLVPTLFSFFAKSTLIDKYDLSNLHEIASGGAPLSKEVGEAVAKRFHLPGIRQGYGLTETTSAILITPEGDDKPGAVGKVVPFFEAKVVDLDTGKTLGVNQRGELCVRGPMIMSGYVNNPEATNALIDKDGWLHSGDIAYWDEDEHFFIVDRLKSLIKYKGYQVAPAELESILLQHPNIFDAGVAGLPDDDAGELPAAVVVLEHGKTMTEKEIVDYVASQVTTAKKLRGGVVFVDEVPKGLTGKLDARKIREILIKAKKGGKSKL
# Chain of Streptavidin (Streptomyces avidinii) (P22629 whole entry, looked up): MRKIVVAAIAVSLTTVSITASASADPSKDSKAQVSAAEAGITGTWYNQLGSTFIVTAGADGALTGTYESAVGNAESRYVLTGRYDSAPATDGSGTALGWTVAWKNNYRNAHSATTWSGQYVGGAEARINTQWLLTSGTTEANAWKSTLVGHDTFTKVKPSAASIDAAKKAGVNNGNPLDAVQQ
SMILES,composite z-score [1],composite z-score [2],composite z-score [3],composite z-score [4],composite z-score [5],composite z-score [6],z-score [7],composite z-score [8],composite z-score [9],z-score [10],composite z-score [11],z-score [12],z-score [13],z-score [14],z-score [15],composite z-score [16],composite z-score [17],composite z-score [18],composite z-score [19],composite z-score [20]
COc1ccc([Si](C)(C)[C@@H]2[C@@H](CCn3cc([C@H](O)c4ccccc4)nn3)O[C@]3(C(=O)N(Cc4cccc(N5C(=O)c6cccc7cccc5c67)c4)c4ccccc43)[C@H]2C)cc1,0.195,-0.34,-0.426,-0.759,-0.0585,-0.758,0.794,0.199,-0.228,0.148 (inactive),-0.537,-3.34 (inactive),0.692 (inactive),0.0031 (inactive),0.471 (inactive),-0.0465,-0.0963,-1.06,-0.526,0.454
COC(=O)[C@@]1(Cc2ccc(F)cc2)[C@H]2c3cc(C(=O)N(C)C)n(Cc4ccc(O)c(OC)c4)c3C[C@H]2CN1C(=O)c1ccccc1,1.15,0.575,0.489,0.977,0.0157,0.0287,-1.18,-0.0615,0.438,1.08 (inactive),0.128,-2.65 (inactive),-1.24 (inactive),0.387 (inactive),0.0711 (inactive),0.575,-0.108,0.198,0.484,-0.556
CS(=O)(=O)CCOC(=O)C1=CC(CCCO)=CC(C2CC2)N(Cc2cccc(OC(F)(F)F)c2)C=C1C(=O)OCCS(C)(=O)=O (stereo not given),1.96,0.852,0.386,0.701,-0.0478,-0.256,1.62,0.126,0.927,-1.6 (inactive),0.0607,-1.21 (inactive),0.154 (inactive),4.86 (inactive),0.0235 (inactive),-0.358,0.0082,1.29,2.13,0.186
COc1ccc([Si](C)(C)[C@@H]2[C@@H](CC(=O)N3Cc4ccccc4C[C@H]3CO)O[C@]3(C(=O)N(Cc4ccc(N5CCC5=O)cc4)c4ccccc43)[C@H]2C)cc1,0.365,1.05,0.315,0.358,0.825,1.57,0.199,1.44,0.283,0.205 (inactive),0.159,-3.32 (inactive),-1.1 (inactive),0.409 (inactive),-0.448 (inactive),0.673,-0.167,-0.191,0.585,1.74
COCCOC(=O)N1C(=O)[C@@]2(c3cc(C#CC4(O)CCCCCC4)ccc31)[C@H](c1ccc(OCCO)cc1)N1[C@H](c3ccccc3)[C@H](c3ccccc3)OC(=O)[C@H]1[C@@H]2C(=O)Nc1nc2ccccc2s1,1.08,1.13,0.2,0.688,1.27,1.65,-2.33,1.38,0.708,-2.55 (inactive),0.544,-1.39 (inactive),0.3 (inactive),-0.337 (inactive),0.138 (inactive),0.945,0.134,0.494,0.734,1.84
CC(C)CNC(=O)[C@@]1(c2ccc([N+](=O)[O-])cc2)CC(=O)N(C2CCCCC2)[C@@H]1c1ccc(CO)cc1,1.91,1.23,-0.0282,0.583,0.536,1.04,0.214,-0.35,0.29,-0.977 (inactive),0.335,-2.21 (inactive),0.901 (inactive),0.585 (inactive),0.142 (inactive),-0.0755,-0.153,0.442,0.0881,-0.158
COCCOC(=O)N1C(=O)[C@@]2(c3cc(C#CCNC(N)=O)ccc31)[C@H](c1ccc(OCCO)cc1)N1[C@H](c3ccccc3)[C@H](c3ccccc3)OC(=O)[C@H]1[C@@H]2C(N)=O,1.11,1.14,0.31,0.663,0.926,0.258,-0.405,0.43,0.673,-1.83 (inactive),0.428,0.0121 (inactive),0.529 (inactive),0.228 (inactive),-0.304 (inactive),0.947,-0.0131,0.304,0.406,1.44
CC(C)C(=C=CC[C@@H](O)c1cccc(OCCO)c1)C[C@@H](O)c1ccccn1,1.39,-0.0234,0.0046,-1.15,0.484,-0.0241,0.386,0.402,0.782,0.179 (inactive),0.189,-0.846 (inactive),-0.382 (inactive),1.13 (inactive),-0.039 (inactive),-0.637,-0.13,-0.84,0.405,0.935
COCC(=C=CC[C@@H](O)c1ccc(OCCO)cc1)CCO,0.656,0.529,0.17,-0.97,1.08,0.517,0.721,0.993,1.27,-0.776 (inactive),0.0576,-0.258 (inactive),-0.934 (inactive),0.0986 (inactive),-0.482 (inactive),-0.471,-0.0762,0.995,0.966,1.59
COc1ccc(C(O)C2C=CC3C(=O)N(c4ccccc4)C(=O)C3N2Nc2ccccc2F)cc1 (stereo not given),2.35,1.18,0.616,0.918,0.244,-0.276,-0.652,-0.2,0.265,1.31 (inactive),0.0178,-0.0475 (inactive),-0.749 (inactive),-0.228 (inactive),0.604 (inactive),0.316,1.52,0.216,0.732,0.379
CN(C)CCCCCCNC(=O)[C@@H]1C[C@@H]2C(=O)N[C@@H](CCCCN)C(=O)N2[C@@H]1c1ccc(O)cc1,2.6,1.33,3.73,0.957,1.54,1.6,-0.742,1.66,1.73,0.307 (inactive),1.95,-1.9 (inactive),-1.3 (inactive),-1.08 (inactive),-0.643 (inactive),2.97,1.93,3.46,3.21,1.88
